An excerpt weighted towards active compounds, which were near 3% of everything screened.
SARS PLpro yeast: blocks SARS-CoV papain-like protease in a yeast assay; Potency, µM (top dose mostly 32.9 µM), inactives show top-dose activity, positive = growth rescue, usual class: activators; S. cerevisiae expressing SARS-CoV PLpro, growth rescue; 0.19% of 330,000 active; AID 485353; calls by dose curve; further: 0% is about no effect; nearly all actives have a fitted effect of over 55% in size
Sm TGR inh: blocks Schistosoma mansoni thioredoxin glutathione reductase; 3% of 360,000 active; purified TGR, DTNB reduction, TNB absorbance 405 nm; Potency, µM (titrated, usually from 114 µM), without a hit: top-dose activity change, negative = inhibition, hits mostly inhibitors; AID 485364; active means well fitted inhibition curve with a large enough effect; inconclusive means small, poorly fitted or top-dose-only effect; inactive means no such curve, though single readings can be large or run the other way; further: on the % scale 0 is the no-effect control and ±100 the full control effect; nearly all actives have a fitted effect of over 60% in size
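First, TGR (20 nM dispensed) and NADPH were mixed with compound. Second, a 15 min room-temperature incubation followed. Third, further NADPH and then DTNB were added to start the reaction. Finally, TNB absorbance was monitored kinetically.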
* = called active by the depositor; ? = inconclusive; / = no result shown. Potency means the concentration at half of the fitted maximal effect.

SMILES	SARS PLpro yeast	Sm TGR inh
CC1(C)Cc2noc(N)c2C(C)(C)N1O	-6%	2.8µM*
O=C(NCc1ccco1)C1OCCc2ccccc21 (stereo not drawn)	5%	22µM*
CC(C)c1onc(C(=O)Nc2cccnc2Cl)c1[N+](=O)[O-]	1%	45µM*
COc1ccc(-n2nc(C#N)c(Cl)cc2=O)cc1	-14%	2.5µM*
C=CCn1c(SCC(=O)NCCCC)nc2scc(-c3ccco3)c2c1=O	8%	14µM*
COc1ccc(C)cc1NC(=O)c1nnn(-c2c(C)cccc2C)c1C	/	-10%
COC(=O)C1=C(C)N(c2cccc(OC)c2)C(=O)/C1=C\c1ccco1	17%	35µM*
Cc1cc(C)cc(NC(=O)CCc2nnc3n(C)c(=O)c4sccc4n23)c1	/	13%
CCc1ccc(NC(=O)c2ccc(CN3CC(=O)N4CCCCC4C3=O)cc2)cc1 (stereo not drawn)	/	-1%
COc1ccc(NC(=O)CN(C)CC(=O)NCc2ccc(C)cc2)cc1	6%	-7%
COc1ccc(C(=O)N2CCc3cc(OC)c(OC)cc3C2COc2ccccc2OC)cc1 (stereo not drawn)	/	20%
CCOc1ccc(C(=O)N2CCn3c2nc2ccccc23)cc1	1%	45µM*
Cc1cccc(N=Cc2[nH]c3ccc(Br)c(Cl)c3c2O)c1	8%	?
CC(=O)NC(c1ccc(C(C)C)cc1)c1ccc2cccnc2c1O (stereo not drawn)	-21%	0%
O=C(Nc1ccc(-c2nc3ncccc3o2)cc1)c1ccco1	-4%	20µM*
Cc1ccc(C)c(N2CCN(C(=O)c3cc4c(=O)oc5ccccc5c4s3)CC2)c1	/	89µM*
O=C1c2ccccc2NC(c2ccc(Br)o2)N1O (stereo not drawn)	0%	11µM*
CC(CNc1ccccc1O)C(=O)O (stereo not drawn)	-30%	50µM*
Cc1cc(Cl)ccc1NC(=O)CSc1nnc(Cc2cccs2)n1Cc1ccco1	-1%	20µM*
CCCCN(CCCC)C(=O)c1cc(Cl)ccc1[N+](=O)[O-]	-6%	-8%
COCCNC(=S)N/N=C(\C)c1ccc(OC(F)F)cc1	1%	?
C/C(=N/NS(=O)(=O)c1ccccc1)c1c[nH]c2ccccc12	5%	?
Cc1nc(CCNC(=O)CC2C(=O)NCCN2Cc2ccccc2F)sc1C (stereo not drawn)	1%	-30%
COCc1cc(C)nc2sc3c(c12)NC(c1ccc(O)cc1)N(c1ccc(OC)cc1)C3=O (stereo not drawn)	/	5%
O=C(COC(=O)/C=C/c1ccco1)Nc1ccc(F)cc1Cl	0%	32µM*
SMILES	SARS PLpro yeast	Sm TGR inh
COc1cccc(CN(C)Cc2c(O)ccc3ccccc23)c1	-3%	2.5µM*
O=C(NCC1CCCO1)c1nn2c(C(F)(F)F)cc(-c3ccc(Br)o3)nc2c1Br (stereo not drawn)	1%	16µM*
CCN(CC)c1ccc(C(=O)N2CCC(c3c[nH]c4ccccc34)(c3c[nH]c4ccccc34)CC2)cc1	/	-6%
CC(=O)Nc1ccc(C(=O)/C=C/c2ccco2)cc1	-1%	8.9µM*
COc1ccc2c(c1)Cc1sc(NC(C)=O)nc1-2	-6%	56µM*
Cc1ccccc1NC(=O)CSc1ccc(-c2ccco2)nn1	23%	-13%
Cc1ccc2occ(CN3CCN(Cc4ccccc4)CC3)c(=O)c2c1	-1%	-13%
O=C(Nc1ccc(F)cc1)c1ccc(Cn2nc(N3CCN(c4ccccc4)CC3)ccc2=O)o1	/	23%
CNCc1ccccc1Sc1cc(O)ccc1O	-39%	3.5µM*
CCn1c(SCC(=O)N/N=C/C=C/c2ccco2)nnc1-c1ccccc1	1%	35µM*
CC(=O)Nc1cc([As](=O)(O)O)ccc1O	0%	7.1µM*
COC(=O)c1sc(C(=O)OC)c(C(=O)OC)c1C(=O)OC	-18%	1%
Fc1ccc(NC(=S)Nc2ccc(Cl)cc2Cl)cc1	1%	25µM*
C=CCSc1nnc(NC(=O)c2cn(CC)c3nc(C)ccc3c2=O)s1	-1%	50µM*
O=C(O)/C=C\C(=O)O	/	-1%
COc1ccc(Nc2cc(C(=O)NCCCN(C)Cc3ccccc3)c3ccccc3n2)cc1OC	/	4%
CC(/C=N/n1cnnc1)=C\c1ccco1	7%	35µM*
COc1cccc(NC(=O)Cn2nc(C)c3c(C)n(-c4ccccc4)nc3c2=O)c1	/	3%
Cc1ccc(S(=O)(=O)NNC(=S)NC(=O)c2ccc([N+](=O)[O-])cc2)cc1	10%	7.9µM*
CCOc1ccccc1NC(=O)CN1C(=O)C2(SCC(=O)N2c2cccc(F)c2)c2ccccc21 (stereo not drawn)	/	27%
COc1ccc(NC(=O)COCc2cc(-c3ccc4c(c3)OCO4)on2)cc1	/	7%
Cc1ccc(C(=O)Nc2ccccc2C(=O)O)cc1S(=O)(=O)N1CCCCCC1	/	-3%
Cc1ccc(C(=O)c2sc(Nc3ccc(F)cc3)nc2N)c(C)c1	/	-14%
CCOc1ccc(-c2nc3c(c(SCC(=O)N4CCCCC4)n2)Cc2cccc(OC)c2O3)cc1	/	-1%
CC(C)(C)C1=CC=C(C(C)(C)C)C(=O)C1=O	0%	25µM*
SMILES	SARS PLpro yeast	Sm TGR inh
CCOc1ccccc1N(C)C(=O)Cn1cnc2sc(C)c(S(=O)(=O)N3CCC(C)CC3)c2c1=O	/	-1%
C=CCOC(=O)C(=O)/C=C/c1ccc2c(c1)Cc1ccccc1-2	-2%	-14%
COc1ccc(S(=O)(=O)c2cc3cc(C(C)(C)C)cc(O)c3oc2=O)cc1	/	-14%
Cn1c(=O)c(C(=O)CSc2ccccc2)c(N)n(Cc2ccccc2)c1=O	3%	4%
COc1ccc(C2(CNC(=O)C(=O)Nc3ccc(C)c(Cl)c3)CCCC2)cc1OC	/	-3%
CC1=C(C(=O)Nc2ccc(C)cc2C)C(c2ccccc2F)n2nc(SCC(=O)c3ccc(C)cc3)nc2N1 (stereo not drawn)	/	-13%
COc1ccc(-c2ccc(=O)n(CC(=O)Nc3cc(OC)ccc3OC)n2)cc1	/	3%
CCOc1ccccc1NC(=O)c1ccc2c(Cl)c3c(nc2c1)CCC3	/	4%
COc1ccc(OC)c(NC(=O)c2cnc(N3CCCCC3)c3ccccc23)c1	/	9%
COC(=O)c1ccc(CNC(=O)C(C)N=C2NS(=O)(=O)c3ccccc32)cc1 (stereo not drawn)	2%	0%
COc1ccc(C2c3[nH]c4ccc(OC)cc4c3CCN2C(=O)Nc2ccccc2)cc1 (stereo not drawn)	/	4%
COc1ccccc1NC(=O)C1=C(C)Nc2c(C(=O)Nc3ccc(F)cc3)cnn2C1c1cccc([N+](=O)[O-])c1 (stereo not drawn)	/	-2%
CCOC(=O)C1CCN(Cc2ccc(O)c(OC)c2)CC1	0%	56µM*
O=C(c1ccc2c(c1)N(Cc1cccc(Cl)c1)C(=O)c1ccccc1S2=O)N1CCN(c2cccc(C(F)(F)F)c2)CC1 (stereo not drawn)	/	1%
O=[N+]([O-])c1cc(S(=O)(=O)N2CCCC2)ccc1O	11%	3%
CCC/C(C)=N/NC(=O)c1ccccc1O	0%	3%
O=C1C2C3C=CC(C3=C(c3ccccc3)c3ccccc3)C2C(=O)N1Cc1ccccc1 (stereo not drawn)	-41%	7.9µM*
Cc1cccc(NC(=O)CSc2nnc(-c3ccco3)c(-c3ccco3)n2)c1	-1%	3.5µM*
Cc1cc(C(=O)COC(=O)c2cc(O)c3ccccc3c2O)c(C)n1CC1CCCO1 (stereo not drawn)	-13%	20µM*
CCOC(=O)C1=C(COC(=O)/C=C/c2ccc(OC)cc2)NC(=O)NC1C (stereo not drawn)	-3%	-1%
